From PubChem
Rows were chosen to be rich in hits. Some 1.3% of all compounds tested hit in one or more screens of this group.
MRP-1 activ – H69AR viability gain despite doxorubicin, primary screen, MRP-1 activator project, H69AR cells, CellTiter-Glo; viability rescue; viability increase, % at 10 µM; 140,000 compounds, 0.61% hits;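 active = viability gain under doxorubicin at or above a set limit, the compound median plus 3 SD, cut at about 4.7% in these data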;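 also: MRP-1 overexpressing cells given doxorubicin 25 µM after compound pretreatment; 18-22 h compound pretreatment then 72 h with doxorubicin before readout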
MRP resist rev – reversal of MRP1-mediated doxorubicin resistance, primary screen, H69AR cells, doxorubicin co-treatment | differential viability (reversal), % at 10 µM | AID 602, 2007 | 85,000 compounds, 0.04% hits | H69AR cells + 2 uM doxorubicin, CellTiter-Glo, 72 h;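 active = viability drop by adding the cancer drug above about 55%, with treated viability meeting a 40% cutoff, limit read from the data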;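 also: larger differential means the compound sensitizes cells more to doxorubicin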
CD11b adhes inh – inhibitors of CD11b/CD18 adhesion to fibrinogen, primary screen, K562 cells, luminescence; Integrin beta-2 (Homo sapiens) + Integrin alpha-M (Homo sapiens), P05107+P11215; ATPlite luminescence; Mn2+ added to activate the integrin; inhibition, % at 10 µM; 93,000 compounds, 0.54% hits; AID 1497, 2009;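 active = primary inhibition of 50% or more at 10 µM, then 40% or more on retest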
Target sequence (P05107 whole entry, looked up, other chains not shown): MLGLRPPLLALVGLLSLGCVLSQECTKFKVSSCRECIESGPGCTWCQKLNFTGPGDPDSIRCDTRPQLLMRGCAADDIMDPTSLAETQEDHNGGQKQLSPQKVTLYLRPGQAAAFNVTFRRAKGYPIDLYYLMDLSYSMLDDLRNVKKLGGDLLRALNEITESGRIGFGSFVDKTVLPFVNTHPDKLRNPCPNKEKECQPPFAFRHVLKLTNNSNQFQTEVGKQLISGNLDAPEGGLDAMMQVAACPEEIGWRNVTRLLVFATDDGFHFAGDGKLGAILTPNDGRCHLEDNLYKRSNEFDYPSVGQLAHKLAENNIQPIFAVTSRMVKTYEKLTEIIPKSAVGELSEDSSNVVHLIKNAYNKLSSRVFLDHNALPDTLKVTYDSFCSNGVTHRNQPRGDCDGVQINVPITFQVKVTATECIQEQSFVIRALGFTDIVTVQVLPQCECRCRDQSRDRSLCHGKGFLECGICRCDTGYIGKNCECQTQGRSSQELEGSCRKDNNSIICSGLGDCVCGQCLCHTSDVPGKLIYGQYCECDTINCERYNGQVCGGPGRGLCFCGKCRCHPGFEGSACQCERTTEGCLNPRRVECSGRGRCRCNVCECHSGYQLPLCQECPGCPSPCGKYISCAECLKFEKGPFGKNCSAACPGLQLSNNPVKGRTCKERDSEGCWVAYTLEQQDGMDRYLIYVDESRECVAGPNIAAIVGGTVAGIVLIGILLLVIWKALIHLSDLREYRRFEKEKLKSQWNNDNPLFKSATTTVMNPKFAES
CD11b adhes enh – enhancers of CD11b/CD18 adhesion to fibrinogen, primary screen, K562 cells, luminescence. ATPlite luminescence. activation, % at 10 µM. 93,000 compounds, 0.07% hits;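 active = 10 µM primary screen giving 50% or more activity, confirmed by 40% or more on retest at that dose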
Phagocyt inh – inhibitors of macrophage phagocytosis, primary screen, imaging, J774A.1 cells, IgG beads; J774A.1 macrophage IgG-bead phagocytosis; inhibition, % at 5 µM; 110,000 compounds, 0.07% hits;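 active = inhibition above the mean of the plate negative controls plus 5 SD, cut at about 13% in these data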;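 also: phagocytic index as fraction of beads internalized from green versus red external bead signal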
SDO1 yeast rescue – growth rescue of sdo1-depleted yeast, primary screen, S. cerevisiae, bone marrow failure model | AID 817, 2007 | z-score at 10 µM | S. cerevisiae sdo1-depleted JHY4D growth rescue, OD600 30 h; hits give high values; pdr5 snq2 efflux-pump mutant strain | 140,000 compounds, 0.21% hits;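 active = z-score above 3 at both the 24 hr and the 30 hr optical density reads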
sdo1 rescue conf – SDO1-depleted yeast growth rescue, concentration-response, diseases of bone marrow failure, JHY4D, OD600; shares compounds with SDO1 yeast rescue; S. cerevisiae JHY4D (SDO1-depleted) growth rescue, 30 h; hits give high values; efflux-deficient strain, SNQ2 and PDR5 mutated; OD recovery (no concentration beside the values); 440 compounds, 44% hits;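 active = yeast growth recovered at 30 hours, either rising with dose fitted slope above 0.001 or with average optical density gain above 0.07, some results past the limit were not filed as active; inactive = growth falling with dose or no effect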
Of the large screens only hits and unclear results are named; the others gave an inactive call (follow-up assays come after a bar, where shown); ! = not confirmed by another sample.

Cc1nn(C)c(C)c1CNC(=O)c1cnn2c1NC(c1ccccc1)CC2C(F)(F)F (configuration not stated)	none
CCOC(=O)c1c(NC(=S)Nc2ccc(C)cc2)sc2c1CCC2	none (no result: MRP resist rev, CD11b adhes inh, CD11b adhes enh, Phagocyt inh) | sdo1 rescue conf 0.0876
O=C(CCc1ccccc1)N1CCCN(C(=O)CCc2ccccc2)CC1	none (no result: MRP resist rev, CD11b adhes inh, CD11b adhes enh)
Cc1cc(C)c(-c2c(O)c3c(n(C)c2=O)CC(C)(C)CC3=O)c(C)c1	SDO1 yeast rescue 10 (no result: MRP resist rev, CD11b adhes inh, CD11b adhes enh) | sdo1 rescue conf 0.08
COc1cccc(N2CC(C(=O)Nc3nnc(SCc4cccnc4)s3)CC2=O)c1 (configuration not stated)	none (no result: MRP resist rev)
CCC(CC)C(=O)Nc1cc(C(=O)OC)ccc1C(=O)OC	SDO1 yeast rescue 10 (no result: MRP resist rev, CD11b adhes inh, CD11b adhes enh) | sdo1 rescue conf inactive
COc1ccccc1OCC(=O)NNC(=O)c1ccoc1C	SDO1 yeast rescue 5.1 (no result: MRP resist rev, CD11b adhes inh, CD11b adhes enh) | sdo1 rescue conf inactive
COc1ccc(NC(=O)c2ccc(-n3cccn3)nc2)c(OC)c1	none (no result: MRP resist rev, Phagocyt inh)
CC1(c2ccc(OCC#N)cc2)C=C(c2ccc(OCC#N)cc2)n2nc(C(F)(F)F)nc2N1 (configuration not stated)	none (no result: MRP resist rev, CD11b adhes inh, CD11b adhes enh)
CC(=O)N1CCC(=NNC(=O)c2cccs2)CC1	none (no result: MRP resist rev, CD11b adhes inh, CD11b adhes enh)
Cc1nn(C)c(C)c1/C=C1/SC(=S)NC1=O	none (no result: MRP resist rev)
Cc1cc(C)cc(N(CC(=O)NCCSc2ccccn2)S(=O)(=O)c2ccccc2)c1	none (no result: MRP resist rev, CD11b adhes inh, CD11b adhes enh, Phagocyt inh)
CCOC(=O)c1c(NC(=S)Nc2ccc(F)cc2)sc2c1CCC2	none (no result: MRP resist rev)
Cc1ccc(NC(=O)CCNC(=O)c2ccco2)cc1	none (no result: MRP resist rev, CD11b adhes inh, CD11b adhes enh)
Cc1ccc(CNC(=O)CCCn2c(=O)[nH]c3ccccc3c2=O)cc1	SDO1 yeast rescue 8.92 | sdo1 rescue conf inactive
CCOC(=O)c1sc2nc3c(SCC(=O)O)cc(C(=O)c4cc(F)ccc4O)cn3c(=O)c2c1C	SDO1 yeast rescue 3.13 (no result: MRP resist rev, CD11b adhes inh, CD11b adhes enh) | sdo1 rescue conf inactive
CCOCCCNC(=O)CS(=O)(=O)Cc1nc(-c2cccc(OC)c2)oc1C	SDO1 yeast rescue 11.6 | sdo1 rescue conf 0.073
CCOC(=O)c1sc(NC(=O)Nc2ccccc2)cc1C	none (no result: MRP resist rev, CD11b adhes inh, CD11b adhes enh)
COc1ccccc1NC(=O)c1nn(-c2cccc(C(F)(F)F)c2)ccc1=O	SDO1 yeast rescue 7.2 (no result: MRP resist rev, CD11b adhes inh, CD11b adhes enh, Phagocyt inh) | sdo1 rescue conf inactive
Cc1ccc(CNC(=O)CSc2c3c(nc4cc(Cl)ccc24)CCCC3)o1	none
Cn1c(CNC(=O)c2ccc(Cl)c(Cl)c2)nnc1SCC(=O)Nc1sc2c(c1C#N)CCCC2	SDO1 yeast rescue 4.73 | sdo1 rescue conf inactive
Cc1cc(C)nc(SCC(=O)NC2=NN=C(c3ccc(Br)cc3)CS2)n1	none (no result: MRP resist rev, CD11b adhes inh, CD11b adhes enh, Phagocyt inh) | sdo1 rescue conf 0.083
COc1ccc(C(=O)OCC(=O)Nc2cc(C)c(C)cc2[N+](=O)[O-])cc1	none (no result: MRP resist rev, CD11b adhes inh, CD11b adhes enh) | sdo1 rescue conf inactive
O=C(COC(=O)[C@@H]1CCCN1C(=O)c1cccs1)NCCc1ccccc1	none (no result: MRP resist rev)
Cc1nn(CC(O)CN2c3ccccc3Sc3ccccc32)c(C)c1Br (configuration not stated)	SDO1 yeast rescue 4.5 | sdo1 rescue conf inactive
CCOCCOC(=O)C(C)Oc1ccc(Oc2ncc(Cl)cc2Cl)cc1 (configuration not stated)	SDO1 yeast rescue 6.9 (no result: MRP resist rev) | sdo1 rescue conf 0.11
N#Cc1ccc(-c2ccc(F)cc2)nc1SCC(=O)Nc1sc2c(c1C#N)CCC2	none (no result: MRP resist rev) | sdo1 rescue conf inactive
C=CCn1c(COc2ccccc2F)nnc1SCCN1C(=O)c2ccccc2C1=O	none (no result: MRP resist rev)
Cn1c(=O)c2[nH]c(CNCc3ccccc3Cl)nc2n(C)c1=O	none (no result: CD11b adhes inh, CD11b adhes enh) | sdo1 rescue conf inactive
Cc1c(/C=N\NC(=O)c2cccc(F)c2)cnn1C	SDO1 yeast rescue 3.34 (no result: MRP resist rev, CD11b adhes inh, CD11b adhes enh) | sdo1 rescue conf 0.0956
Cc1nc2ncnn2c(C)c1CCC(=O)N1CCCCC1	none
COc1ccc(C2=NOC(Cn3c(Cc4ccc(Cl)cc4)nc4c3c(=O)n(C)c(=O)n4C)C2)cc1 (configuration not stated)	none
Cc1cccc2cc(C#N)c(SCC(=O)NCC3CCCO3)nc12 (configuration not stated)	none (no result: CD11b adhes inh, CD11b adhes enh, Phagocyt inh)
N#Cc1nc(-c2cccc3ccccc23)oc1NCCN1CCCCC1	SDO1 yeast rescue 11 | sdo1 rescue conf 0.097
CCOC(=O)c1ccc(N=C2NC(=O)CS2)cc1	none
CC(C)NC(=O)C1CCCN(S(C)(=O)=O)C1 (configuration not stated)	none | sdo1 rescue conf inactive
CC(C)(C)c1cc(C(=O)N/N=C/c2ccco2)n[nH]1	SDO1 yeast rescue 9.9 (no result: MRP resist rev) | sdo1 rescue conf 0.071
CCc1nc(NCC2CCCN2CC)c2nnn(Cc3ccccc3F)c2n1 (configuration not stated)	none
COC(=O)[C@H](C)NC(=O)COc1ccccc1	SDO1 yeast rescue 3.82 (no result: MRP resist rev) | sdo1 rescue conf inactive
COc1ccc(NC(=O)C2CCCCN2S(=O)(=O)c2ccc(F)cc2)cc1 (configuration not stated)	none | sdo1 rescue conf inactive
O=c1ccc(OCCOc2ccccc2)nn1-c1ccccc1	SDO1 yeast rescue 12.2 (no result: MRP resist rev, CD11b adhes inh, CD11b adhes enh) | sdo1 rescue conf 0.0823
O=C(CN1CCN(c2cccc(Cl)c2)CC1)Nc1ccc([N+](=O)[O-])cc1C(=O)Nc1ccccc1F	SDO1 yeast rescue 14 (no result: MRP resist rev, CD11b adhes inh, CD11b adhes enh) | sdo1 rescue conf inactive
COc1ccc(NC(=O)c2ccc(-n3cccn3)nc2)cc1	none (no result: MRP resist rev, CD11b adhes inh, CD11b adhes enh, Phagocyt inh) | sdo1 rescue conf inactive
CNC(=O)c1c(NC(=O)c2nc3ccccc3s2)sc2c1CCC2	none (no result: Phagocyt inh) | sdo1 rescue conf inactive
Cc1nc2ncnn2c(C)c1CCC(=O)N1CCOCC1	SDO1 yeast rescue 5.12 | sdo1 rescue conf 0.0979
O=C(CN1CCc2ccccc2C1)c1cccs1	SDO1 yeast rescue 5.6 | sdo1 rescue conf 0.096
O=C(COc1ccc(N2C(=O)c3ccccc3C2=O)cc1)c1ccccc1	none (no result: MRP resist rev, CD11b adhes inh, CD11b adhes enh)
COC(=O)C1CCN(C(=O)CCCOc2ccccc2)CC1	none | sdo1 rescue conf inactive
O=C(Nc1ccccc1)N(O)c1ccc(Cl)cc1	SDO1 yeast rescue 3.32 (no result: CD11b adhes inh, CD11b adhes enh) | sdo1 rescue conf 0.081
COC(=O)c1cc(OC)c(OC)cc1NC(=S)N1CCN(C)CC1	SDO1 yeast rescue 3.1! (no result: MRP resist rev) | sdo1 rescue conf inactive
COc1cc(C2/C(=C(/O)c3ccc(F)cc3)C(=O)C(=O)N2CCCC(=O)O)ccc1O (configuration not stated)	none (no result: CD11b adhes inh, CD11b adhes enh, Phagocyt inh)
O=C(NCc1ccc2c(c1)OCO2)c1cc(-c2ccc(Cl)cc2Cl)on1	none (no result: CD11b adhes inh, CD11b adhes enh, Phagocyt inh) | sdo1 rescue conf inactive
N#C/C(=N\Nc1ccc(F)cc1)C(=N)N1CCCCC1	none (no result: Phagocyt inh)
CC(C)c1ccc(/C=N/NC(=O)c2c(Cl)cnn2C)cc1	SDO1 yeast rescue 5.07 (no result: MRP resist rev, CD11b adhes inh, CD11b adhes enh) | sdo1 rescue conf 0.0909
C/C(=N\NC(=O)C(N)=O)c1ccc(Br)cc1	none (no result: MRP resist rev, CD11b adhes inh, CD11b adhes enh)
